In the library only some 1.7% were active in any assay of this set; here they are far more common.
GSTO1 counter: inhibitors of recombinant GSTO1, primary screen, counter-screen for RBBP9 inhibitor project, biochemical, fluorescence polarization; Glutathione S-transferase omega-1 (Homo sapiens), P78417; activity-based probe fluorescence polarization; inhibition, % at 5.96 µM; 300,000 compounds, 1.1% hits; AID 1974, 2009;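 active = inhibition above the campaign mean inhibition plus 3 SD, cut at about 35% in these data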;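 also: 0% = GSTO1-1 with DMSO and 100% = wells lacking GSTO1-1 enzyme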
LYPLA2 counter: LYPLA2 inhibitors, primary screen, counter-screen for PME1 inhibitor project, biochemical, fluorescence polarization, FP-Rh probe ABPP | recombinant LYPLA2 | inhibition, % at 5.9 µM | 320,000 compounds, 0.38% hits | AID 2177, 2009;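 active = inhibition above the screen-wide mean plus 3 SD, limit set per campaign, cut at about 26% in these data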;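 also: 0% = LYPLA2 with DMSO and 100% = wells lacking LYPLA2 enzyme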
Target sequence (O95372 whole entry, looked up): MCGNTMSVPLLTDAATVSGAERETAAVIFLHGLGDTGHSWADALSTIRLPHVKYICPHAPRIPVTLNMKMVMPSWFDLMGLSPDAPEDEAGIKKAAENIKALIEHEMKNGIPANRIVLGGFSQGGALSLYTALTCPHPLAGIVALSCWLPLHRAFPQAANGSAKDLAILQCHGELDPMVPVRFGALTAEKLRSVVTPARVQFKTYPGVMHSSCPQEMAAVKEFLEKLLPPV
PME-1 inh: PME-1 inhibitors via competitive probe labeling, primary screen, biochemical, fluorescence polarization, FP-Rh probe, HTS. Protein phosphatase methylesterase 1 (Homo sapiens), Q9Y570. inhibition, % at 5.9 µM. AID 2130, 2009. recombinant PME-1. 320,000 compounds, 0.53% hits;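 active = inhibition above the campaign mean of all compounds plus 3 SD, cut at about 26% in these data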;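 also: competitive labeling of PME-1 active site by serine hydrolase directed probe; 0% = PME-1 with DMSO and 100% = wells lacking PME-1 enzyme; inhibitors block probe labeling so polarization falls and inhibition rises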
PAD4 inh: human PAD4 inhibitors, primary screen, biochemical, fluorescence polarization, 1536-well format. Protein-arginine deiminase type-4 (Homo sapiens), Q9UM07. recombinant PAD4, RCA probe fluorescence polarization. inhibition, % at 6.36 µM. 330,000 compounds, 0.41% hits;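 active = percent inhibition above a cutoff equal to the mean of all tested compounds plus 3 SD, cut at about 15% in these data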;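 also: 0% = PAD4 with RCA probe and DMSO and 100% = probe without PAD4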
Fam108B counter: mouse Fam108B serine hydrolase inhibitors, primary screen, counter-screen for RBBP9 inhibitor project, biochemical, fluorescence polarization. recombinant Fam108B, FP-Rh probe fluorescence polarization. inhibition, % at 9.51 µM. 300,000 compounds, 0.33% hits. AID 1947, 2009;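 active = inhibition above the screen mean inhibition plus 3 SD, computed separately per campaign, cut at about 18% in these data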;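 also: inhibitors lower polarization as less probe binds the enzyme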
LYPLA1 inh: LYPLA1 inhibitors, primary screen, counter-screen for PME1 inhibitor project, biochemical, fluorescence polarization, FP-Rh probe ABPP; Acyl-protein thioesterase 1 (Homo sapiens), O75608; recombinant LYPLA1; inhibition, % at 5.9 µM; 320,000 compounds, 0.16% hits; AID 2174, 2009;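 active = inhibition above the mean of all tested compounds plus 3 SD, set per campaign, cut at about 14% in these data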;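 also: inhibitors block serine hydrolase probe labeling of LYPLA1 so polarization falls; 0% = enzyme with DMSO and 100% = wells lacking LYPLA1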
Target sequence (O75608 whole entry, looked up): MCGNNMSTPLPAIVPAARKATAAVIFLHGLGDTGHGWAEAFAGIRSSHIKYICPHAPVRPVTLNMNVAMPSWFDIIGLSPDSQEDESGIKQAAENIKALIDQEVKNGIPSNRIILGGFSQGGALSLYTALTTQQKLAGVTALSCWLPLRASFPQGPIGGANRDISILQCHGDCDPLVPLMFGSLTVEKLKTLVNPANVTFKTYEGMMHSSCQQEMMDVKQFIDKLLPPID
GSTO1 inh conf: GSTO1 inhibitor hit confirmation, counter-screen for RBBP9 inhibitor project, biochemical, fluorescence polarization, triplicate. shares compounds with GSTO1 counter. recombinant GSTO1, probe fluorescence polarization. inhibition, % at 5.96 µM. 2,400 compounds, 54% hits. AID 2176, 2009;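 active = inhibition above the primary screen's cutoff, its mean inhibition plus 3 SD, cut at about 35% in these data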;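 also: loss of polarization as inhibitors block binding of rhodamine sulfonate ester activity probe; 0% = GSTO1 with DMSO and 100% = wells lacking GSTO1 enzyme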
GSTO1 recomb ABPP: inhibitors of purified human GSTO1, late-stage follow-up, biochemical, gel ABPP, SE-Rh probe, percent inhibition; shares compounds with GSTO1 counter; recombinant GSTO1, gel ABPP SE-Rh probe fluorescence; inhibition, % at 1 µM; 130 compounds, 30% hits; AID 463110, 2010;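 active = inhibition of the enzyme GSTO1 above about 75%, limit read from the data; inactive = inhibition below that limit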
* = called active by the depositor.

What do the screens show for `C[C@]12CCC3C(CC[C@H]4C[C@@H](O)CC[C@]34C)C1CC[C@@H]2OC(=O)[C@H](N)CCCCN` (stereo partly drawn)?
PAD4 inh: -4

Results for O=c1[nH]c(O)c(N=Nc2ccc(S(=O)(=O)N3CCOCC3)cc2)c(=O)[nH]1 ?
GSTO1 counter: 38*; LYPLA2 counter: -2; PME-1 inh: -2; PAD4 inh: -5; Fam108B counter: 1; LYPLA1 inh: -1; GSTO1 inh conf: 46*

How did O=P(Oc1ccccc1)(Oc1ccccc1)C(Nc1ccccc1)c1ccccc1 (stereo not drawn) do in these assays?
GSTO1 counter: 1; LYPLA2 counter: 4; PME-1 inh: 4; PAD4 inh: -4; Fam108B counter: -1; LYPLA1 inh: 2

Results for COCCCNC(=O)c1c(N)n(Cc2ccco2)c2nc3ccccc3nc12 ?
GSTO1 counter: 5; LYPLA2 counter: -7; PME-1 inh: -12; PAD4 inh: -10; Fam108B counter: -1; LYPLA1 inh: -3

How did CCOC(=O)c1c(N)n(CCCOC(=O)c2ccco2)c2nc3ccccc3nc12 do in these assays?
GSTO1 counter: 33; LYPLA2 counter: 1; PME-1 inh: 3; PAD4 inh: -3; Fam108B counter: 6; LYPLA1 inh: 4

Results for NCC(O)c1cc(O)c(O)cc1F (stereo not drawn) ?
GSTO1 counter: 50*; LYPLA2 counter: 0; PME-1 inh: -1; PAD4 inh: -7; Fam108B counter: -3; LYPLA1 inh: -4; GSTO1 inh conf: 8

How did CN1CCc2nc3sc(C#N)c(N)c3c(-c3cccs3)c2C1 do in these assays?
GSTO1 counter: 6; LYPLA2 counter: -2; PME-1 inh: 5; PAD4 inh: -2; Fam108B counter: 2; LYPLA1 inh: 2

What do the screens show for `CC1CCCN(C(=O)CCl)C1` (stereo not drawn)?
GSTO1 counter: 66*; LYPLA2 counter: 15; PME-1 inh: -1; PAD4 inh: 1; Fam108B counter: 2; LYPLA1 inh: 2; GSTO1 inh conf: 84*; GSTO1 recomb ABPP: 57

Results for CCC(C)NC(=O)c1c(N)n(CC2CCCO2)c2nc3ccccc3nc12 (stereo not drawn) ?
GSTO1 counter: 38*; LYPLA2 counter: -8; PME-1 inh: 11; PAD4 inh: -13; Fam108B counter: 1; LYPLA1 inh: -2; GSTO1 inh conf: 58*

What do the screens show for `Cc1ccccc1NC(=O)CCl`?
GSTO1 counter: 63*; LYPLA2 counter: 4; PME-1 inh: 0; PAD4 inh: 4; Fam108B counter: 2; LYPLA1 inh: 3; GSTO1 inh conf: 78*

Results for CCOCN(C(=O)CCl)c1c(C)cccc1CC ?
GSTO1 counter: 83*; LYPLA2 counter: 3; PME-1 inh: -7; PAD4 inh: 0; Fam108B counter: 0; LYPLA1 inh: 4; GSTO1 inh conf: 92*; GSTO1 recomb ABPP: 0

Results for CNCC(=O)c1ccccc1 ?
GSTO1 counter: 0; LYPLA2 counter: 1; PME-1 inh: -1; PAD4 inh: -2; Fam108B counter: -1; LYPLA1 inh: -1

Results for CCCCn1c(O)c(C(CC)=NCCCn2ccnc2)c(=O)[nH]c1=O ?
GSTO1 counter: 10; LYPLA2 counter: -5; PME-1 inh: -1; PAD4 inh: 1; Fam108B counter: 3; LYPLA1 inh: -2

What do the screens show for `CC(C)CCNC(=O)c1c(N)n(CC2CCCO2)c2nc3ccccc3nc12` (stereo not drawn)?
GSTO1 counter: 54*; LYPLA2 counter: 8; PME-1 inh: 11; PAD4 inh: -17; Fam108B counter: 0; LYPLA1 inh: 0; GSTO1 inh conf: 57*

Results for C1=CC(Cc2cncs2)c2ccccc21 (stereo not drawn) ?
LYPLA2 counter: -3; PME-1 inh: -4; PAD4 inh: -4; LYPLA1 inh: -2

How did CN(C)C1C(=O)C(C(N)=O)=C(O)C2(O)C(=O)C3=C(O)c4c(O)cccc4C(C)(O)C3CC12 (stereo not drawn) do in these assays?
GSTO1 counter: 70*; LYPLA2 counter: -2; PME-1 inh: -7; PAD4 inh: -1; Fam108B counter: 9; LYPLA1 inh: -2; GSTO1 inh conf: 28

Results for C[C@]12CCC3C(CC[C@H]4C[C@@H](O)CC[C@]34C)C1C[C@@H](Br)[C@H]2O (stereo partly drawn) ?
PAD4 inh: -3

How did O=c1c2ccccc2nc(/C=C/c2ccc(O)c(O)c2)n1-c1ccccc1 do in these assays?
GSTO1 counter: 44*; LYPLA2 counter: -20; PME-1 inh: 27*; PAD4 inh: -4; Fam108B counter: -10; LYPLA1 inh: -15; GSTO1 inh conf: 7

How did CCC(C)NC(=O)c1c(N)n(Cc2ccc3c(c2)OCO3)c2nc3ccccc3nc12 (stereo not drawn) do in these assays?
GSTO1 counter: 53*; LYPLA2 counter: 3; PME-1 inh: 14; PAD4 inh: -15; Fam108B counter: 0; LYPLA1 inh: 1; GSTO1 inh conf: 6

Results for CC1=NN=C(c2ccc(N)cc2)c2cc3c(cc2C1)OCO3 ?
GSTO1 counter: 1; LYPLA2 counter: -9; PME-1 inh: 1; PAD4 inh: -2; Fam108B counter: 4; LYPLA1 inh: -4

What do the screens show for `CC(C)CN1CCN(Cc2cccc3c2OCO3)CC1CCO` (stereo not drawn)?
GSTO1 counter: 1; LYPLA2 counter: 0; PME-1 inh: -2; PAD4 inh: -8; Fam108B counter: 2; LYPLA1 inh: 0

What do the screens show for `CCN(CC)c1ccc(/C=C2/C(=O)NC(=O)N(CC3CCCO3)C2=O)cc1` (stereo not drawn)?
GSTO1 counter: 43*; LYPLA2 counter: -9; PME-1 inh: -8; PAD4 inh: -15; Fam108B counter: -2; LYPLA1 inh: -6; GSTO1 inh conf: 8

Results for O=C1CNC(c2ccccc2Cl)c2cc(Br)ccc2N1 (stereo not drawn) ?
GSTO1 counter: 3; LYPLA2 counter: -1; PME-1 inh: -2; PAD4 inh: -2; Fam108B counter: 1; LYPLA1 inh: -3

High-throughput results (PubChem BioAssay)
